Our source for the binding signal values is PMC7862700, “An all-to-all approach to the identification of sequence-specific readers for epigenetic DNA modifications on cytosine”.

Holding throughout (assay): DAPPL (digital affinity profiling via proximity ligation, sequencing); 10 mM Tris-HCl pH 7.5, 50 mM NaCl, 1 mM DTT, 4% glycerol, room temperature, 30 min; GST-TFs on glutathione beads, 16-mer random dsDNA library, 0.1% formaldehyde crosslink after washing; high values mean tight binding
The target in assay [1] is T1, FEV (Homo sapiens, UniProt Q99581 1-238).
T1 sequence: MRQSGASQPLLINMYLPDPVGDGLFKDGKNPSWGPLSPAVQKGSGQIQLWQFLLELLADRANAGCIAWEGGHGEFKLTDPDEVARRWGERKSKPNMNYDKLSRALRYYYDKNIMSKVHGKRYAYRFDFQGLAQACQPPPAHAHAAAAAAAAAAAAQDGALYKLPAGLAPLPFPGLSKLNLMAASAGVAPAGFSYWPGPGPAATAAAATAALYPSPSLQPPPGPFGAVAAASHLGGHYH
The conditions noted are these: protein: recombinant; tags: N-terminal GST; dsDNA, one strand shown. The method in brief:
(§1)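 Yeast served to express human transcription factors as GST fusions, which were then captured on glutathione beads and labelled with DNA barcodes. Pooled with a tag-only sample, they were incubated with 200 nmole of a 16-mer random double-stranded DNA library for 30 min at room temperature in Tris/NaCl/DTT/glycerol buffer, washed, crosslinked with 0.1% formaldehyde, ligated by proximity, amplified by PCR and sequenced. Dividing each hexamer's read frequency for a factor by its frequency for the tag-only sample gives the binding signal.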

Assay [2] addresses ETV5 (Homo sapiens, UniProt P41161 1-510). The conditions noted are these: protein: recombinant; tags: N-terminal GST; dsDNA, one strand shown. A digest of the protocol: as §1
Assay [3] has as its target HSF1 (Homo sapiens, UniProt Q00613 1-529). The conditions noted are these: protein: recombinant; tags: N-terminal GST; chain copies: 3; dsDNA, one strand shown. The method in brief:
as §1

In assay [4] the target is T2, SPIC (Homo sapiens, UniProt Q8N5J4 1-248).
T2 sequence: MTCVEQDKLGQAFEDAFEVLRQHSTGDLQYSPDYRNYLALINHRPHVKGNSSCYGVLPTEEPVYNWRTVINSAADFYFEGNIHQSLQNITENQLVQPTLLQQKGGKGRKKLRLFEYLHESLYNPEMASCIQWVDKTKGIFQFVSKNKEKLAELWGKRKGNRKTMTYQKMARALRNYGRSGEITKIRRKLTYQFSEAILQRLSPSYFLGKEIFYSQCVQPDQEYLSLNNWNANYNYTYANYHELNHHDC
The conditions noted are these: protein: recombinant; tags: N-terminal GST; dsDNA, one strand shown. The method in brief:
as §1

For assay [5], the target named is ELF4 (Homo sapiens, UniProt Q99607 1-663). The conditions noted are these: protein: recombinant; tags: N-terminal GST; dsDNA, one strand shown. A digest of the protocol:
as §1

In assay [6] the target is T3, ELK4 (Homo sapiens, UniProt P28324-2 1-405).
T3 sequence: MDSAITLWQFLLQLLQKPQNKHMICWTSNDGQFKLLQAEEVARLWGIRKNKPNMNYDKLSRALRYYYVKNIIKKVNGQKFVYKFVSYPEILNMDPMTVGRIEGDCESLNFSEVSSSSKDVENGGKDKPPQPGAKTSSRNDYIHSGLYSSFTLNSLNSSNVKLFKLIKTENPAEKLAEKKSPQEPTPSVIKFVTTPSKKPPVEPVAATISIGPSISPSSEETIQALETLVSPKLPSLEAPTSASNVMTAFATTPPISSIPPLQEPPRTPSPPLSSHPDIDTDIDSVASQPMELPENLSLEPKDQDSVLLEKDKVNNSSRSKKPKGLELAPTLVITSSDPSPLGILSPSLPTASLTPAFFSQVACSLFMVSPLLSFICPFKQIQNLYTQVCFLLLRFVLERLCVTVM
The conditions noted are these: protein: recombinant; tags: N-terminal GST; dsDNA, one strand shown. A digest of the protocol: as §1

Assay [7] has as its target T4, ETV2 (Homo sapiens, UniProt O00321 1-342).
T4 sequence: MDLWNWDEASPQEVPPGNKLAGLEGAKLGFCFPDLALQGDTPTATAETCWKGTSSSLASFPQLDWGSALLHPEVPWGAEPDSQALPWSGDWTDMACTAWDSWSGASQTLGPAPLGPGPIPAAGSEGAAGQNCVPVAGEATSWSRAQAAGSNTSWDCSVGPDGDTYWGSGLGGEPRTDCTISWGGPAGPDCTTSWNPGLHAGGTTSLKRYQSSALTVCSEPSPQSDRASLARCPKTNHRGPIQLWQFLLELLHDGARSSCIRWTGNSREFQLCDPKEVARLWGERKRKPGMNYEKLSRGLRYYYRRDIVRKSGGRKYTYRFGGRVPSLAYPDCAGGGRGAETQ
The conditions noted are these: protein: recombinant; tags: N-terminal GST; dsDNA, one strand shown. The method in brief:
as §1

Assay [8] addresses T5, ELF3 (Homo sapiens, UniProt P78545 1-371).
T5 sequence: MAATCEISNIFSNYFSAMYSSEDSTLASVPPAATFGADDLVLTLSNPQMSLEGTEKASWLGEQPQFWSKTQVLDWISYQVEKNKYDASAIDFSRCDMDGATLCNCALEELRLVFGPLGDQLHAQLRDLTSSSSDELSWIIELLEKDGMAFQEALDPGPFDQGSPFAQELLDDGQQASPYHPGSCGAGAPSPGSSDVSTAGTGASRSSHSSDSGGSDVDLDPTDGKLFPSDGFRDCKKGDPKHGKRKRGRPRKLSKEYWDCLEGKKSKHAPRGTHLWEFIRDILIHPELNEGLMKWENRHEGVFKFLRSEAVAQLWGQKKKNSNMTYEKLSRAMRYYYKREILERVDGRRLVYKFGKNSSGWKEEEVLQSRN
The conditions noted are these: protein: recombinant; tags: N-terminal GST; dsDNA, one strand shown. A digest of the protocol: as §1

Assay [9] deals with CRX (Homo sapiens, UniProt O43186 1-299). The conditions noted are these: protein: recombinant; tags: N-terminal GST; dsDNA, one strand shown. The method in brief:
as §1

Assay [10] deals with ETV1 (Homo sapiens, UniProt P50549 1-477). The conditions noted are these: protein: recombinant; tags: N-terminal GST; dsDNA, one strand shown. The method in brief: as §1
For assay [11], the target named is T6, ERF (Homo sapiens, UniProt P50548 1-548).
T6 sequence: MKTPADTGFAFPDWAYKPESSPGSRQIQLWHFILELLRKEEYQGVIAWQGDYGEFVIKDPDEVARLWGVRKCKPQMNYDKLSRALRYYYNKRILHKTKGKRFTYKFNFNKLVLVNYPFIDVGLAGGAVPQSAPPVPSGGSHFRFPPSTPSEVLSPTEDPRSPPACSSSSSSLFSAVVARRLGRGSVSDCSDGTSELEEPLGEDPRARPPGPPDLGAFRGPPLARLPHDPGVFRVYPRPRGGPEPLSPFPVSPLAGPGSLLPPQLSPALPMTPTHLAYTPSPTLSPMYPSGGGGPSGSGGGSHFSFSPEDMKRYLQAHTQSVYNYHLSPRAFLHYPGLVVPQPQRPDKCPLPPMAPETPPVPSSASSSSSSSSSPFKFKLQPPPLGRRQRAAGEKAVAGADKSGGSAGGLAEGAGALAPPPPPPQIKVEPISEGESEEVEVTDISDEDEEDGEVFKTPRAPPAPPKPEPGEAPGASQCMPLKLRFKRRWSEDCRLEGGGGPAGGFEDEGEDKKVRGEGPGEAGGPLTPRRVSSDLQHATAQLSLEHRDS
The conditions noted are these: protein: recombinant; tags: N-terminal GST; dsDNA, one strand shown. The method in brief: as §1

In assay [12] the target is T7, ETV3L (Homo sapiens, UniProt Q6ZN32 1-361).
T7 sequence: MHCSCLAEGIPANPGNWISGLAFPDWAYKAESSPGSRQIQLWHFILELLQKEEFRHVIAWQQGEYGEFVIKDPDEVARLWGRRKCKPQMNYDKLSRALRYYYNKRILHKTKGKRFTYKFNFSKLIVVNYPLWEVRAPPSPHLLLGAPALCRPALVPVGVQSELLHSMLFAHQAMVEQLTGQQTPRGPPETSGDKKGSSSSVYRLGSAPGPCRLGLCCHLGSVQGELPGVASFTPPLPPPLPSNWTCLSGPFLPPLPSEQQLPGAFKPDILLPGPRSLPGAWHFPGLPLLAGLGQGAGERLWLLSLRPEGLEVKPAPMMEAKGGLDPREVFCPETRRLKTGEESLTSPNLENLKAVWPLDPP
The conditions noted are these: protein: recombinant; tags: N-terminal GST; dsDNA, one strand shown. A digest of the protocol: as §1

Assay [13] has as its target T8, ETS2 (Homo sapiens, UniProt P15036 1-469).
T8 sequence: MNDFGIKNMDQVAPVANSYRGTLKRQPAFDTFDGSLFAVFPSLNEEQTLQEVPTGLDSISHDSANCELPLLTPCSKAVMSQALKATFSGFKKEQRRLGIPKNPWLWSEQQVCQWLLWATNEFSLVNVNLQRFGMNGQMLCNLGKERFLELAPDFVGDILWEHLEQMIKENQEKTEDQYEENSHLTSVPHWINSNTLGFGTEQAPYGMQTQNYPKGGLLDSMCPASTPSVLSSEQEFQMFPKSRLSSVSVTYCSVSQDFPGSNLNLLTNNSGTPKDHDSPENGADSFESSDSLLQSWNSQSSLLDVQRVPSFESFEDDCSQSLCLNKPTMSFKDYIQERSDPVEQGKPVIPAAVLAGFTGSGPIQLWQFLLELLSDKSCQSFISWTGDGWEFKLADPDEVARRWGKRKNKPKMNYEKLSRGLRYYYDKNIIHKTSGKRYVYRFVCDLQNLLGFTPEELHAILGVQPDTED
The conditions noted are these: protein: recombinant; tags: N-terminal GST; dsDNA, one strand shown. A digest of the protocol: as §1

Assay [14] deals with T9, SPDEF (Homo sapiens, UniProt O95238 1-335).
T9 sequence: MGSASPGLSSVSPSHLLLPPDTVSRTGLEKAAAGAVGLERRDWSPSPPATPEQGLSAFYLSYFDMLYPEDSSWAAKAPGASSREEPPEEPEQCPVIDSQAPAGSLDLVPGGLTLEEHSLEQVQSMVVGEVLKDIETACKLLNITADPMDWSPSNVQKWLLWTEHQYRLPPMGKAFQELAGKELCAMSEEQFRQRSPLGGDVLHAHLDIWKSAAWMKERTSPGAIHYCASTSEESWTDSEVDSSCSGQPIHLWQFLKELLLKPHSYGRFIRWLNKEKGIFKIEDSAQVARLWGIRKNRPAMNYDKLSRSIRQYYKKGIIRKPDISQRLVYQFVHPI
The conditions noted are these: protein: recombinant; tags: N-terminal GST; dsDNA, one strand shown. The method in brief: as §1

In assay [15] the target is T10, ETV7 (Homo sapiens, UniProt Q9Y603 1-341).
T10 sequence: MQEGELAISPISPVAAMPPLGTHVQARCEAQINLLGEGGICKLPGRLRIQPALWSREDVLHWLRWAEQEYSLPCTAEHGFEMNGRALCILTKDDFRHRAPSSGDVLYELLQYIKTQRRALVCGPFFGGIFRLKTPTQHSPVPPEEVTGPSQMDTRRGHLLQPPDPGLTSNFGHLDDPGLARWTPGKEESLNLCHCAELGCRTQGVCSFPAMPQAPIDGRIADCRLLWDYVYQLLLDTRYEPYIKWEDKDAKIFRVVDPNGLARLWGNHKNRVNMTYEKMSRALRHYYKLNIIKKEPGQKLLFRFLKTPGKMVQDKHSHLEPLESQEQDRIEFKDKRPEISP
The conditions noted are these: protein: recombinant; tags: N-terminal GST; dsDNA, one strand shown. The method in brief: as §1

Assay [16] has as its target T11, ELF5 (Homo sapiens, UniProt Q9UKW6-2 1-255).
T11 sequence: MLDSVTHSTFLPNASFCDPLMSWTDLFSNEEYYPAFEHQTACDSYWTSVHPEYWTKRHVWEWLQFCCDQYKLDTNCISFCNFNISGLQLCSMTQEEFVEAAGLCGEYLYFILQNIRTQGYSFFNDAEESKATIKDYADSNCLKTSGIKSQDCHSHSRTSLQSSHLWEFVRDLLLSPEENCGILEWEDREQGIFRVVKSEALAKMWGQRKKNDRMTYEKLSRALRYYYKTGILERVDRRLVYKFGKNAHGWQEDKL
The conditions noted are these: protein: recombinant; tags: N-terminal GST; dsDNA, one strand shown. The method in brief:
as §1

Assay [17] concerns the target T12, ETV3 (Homo sapiens, UniProt P41162-2 1-143).
T12 sequence: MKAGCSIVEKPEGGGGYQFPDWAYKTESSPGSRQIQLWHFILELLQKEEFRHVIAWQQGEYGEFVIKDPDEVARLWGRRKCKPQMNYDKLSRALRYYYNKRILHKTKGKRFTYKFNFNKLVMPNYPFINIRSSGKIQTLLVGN
The conditions noted are these: protein: recombinant; tags: N-terminal GST; dsDNA, one strand shown. The method in brief: as §1

In assay [18] the target is ETV6 (Homo sapiens, UniProt P41212 1-452). The conditions noted are these: protein: recombinant; tags: N-terminal GST; dsDNA, one strand shown. A digest of the protocol:
as §1

ETV1, sequence (P50549 whole entry): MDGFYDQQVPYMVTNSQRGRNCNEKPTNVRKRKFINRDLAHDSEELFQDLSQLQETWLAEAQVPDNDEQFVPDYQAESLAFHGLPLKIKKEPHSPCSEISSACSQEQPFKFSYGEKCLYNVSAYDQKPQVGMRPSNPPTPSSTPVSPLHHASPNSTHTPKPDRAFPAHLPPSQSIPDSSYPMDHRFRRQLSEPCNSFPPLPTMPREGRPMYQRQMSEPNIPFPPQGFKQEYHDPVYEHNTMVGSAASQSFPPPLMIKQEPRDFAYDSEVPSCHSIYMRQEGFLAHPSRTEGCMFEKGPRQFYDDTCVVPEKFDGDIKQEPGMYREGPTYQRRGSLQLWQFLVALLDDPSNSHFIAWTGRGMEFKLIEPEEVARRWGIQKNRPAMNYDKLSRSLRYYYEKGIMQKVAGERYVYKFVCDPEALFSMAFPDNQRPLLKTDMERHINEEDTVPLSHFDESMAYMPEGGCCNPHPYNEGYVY
ETV5, sequence (P41161 whole entry): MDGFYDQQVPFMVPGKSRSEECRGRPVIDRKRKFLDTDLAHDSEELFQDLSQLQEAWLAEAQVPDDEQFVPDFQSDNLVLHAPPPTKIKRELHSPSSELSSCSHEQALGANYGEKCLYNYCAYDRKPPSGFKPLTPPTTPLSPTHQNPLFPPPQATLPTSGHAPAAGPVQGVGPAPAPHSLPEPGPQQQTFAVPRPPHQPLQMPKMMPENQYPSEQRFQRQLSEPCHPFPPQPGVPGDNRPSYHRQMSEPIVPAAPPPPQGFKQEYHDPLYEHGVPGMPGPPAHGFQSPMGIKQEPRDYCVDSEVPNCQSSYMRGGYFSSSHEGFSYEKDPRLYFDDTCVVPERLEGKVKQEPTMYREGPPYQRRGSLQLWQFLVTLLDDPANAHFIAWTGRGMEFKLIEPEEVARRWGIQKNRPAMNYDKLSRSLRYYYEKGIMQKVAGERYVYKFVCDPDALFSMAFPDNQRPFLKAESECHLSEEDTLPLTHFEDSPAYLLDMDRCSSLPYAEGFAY
ETV6, sequence (P41212 whole entry): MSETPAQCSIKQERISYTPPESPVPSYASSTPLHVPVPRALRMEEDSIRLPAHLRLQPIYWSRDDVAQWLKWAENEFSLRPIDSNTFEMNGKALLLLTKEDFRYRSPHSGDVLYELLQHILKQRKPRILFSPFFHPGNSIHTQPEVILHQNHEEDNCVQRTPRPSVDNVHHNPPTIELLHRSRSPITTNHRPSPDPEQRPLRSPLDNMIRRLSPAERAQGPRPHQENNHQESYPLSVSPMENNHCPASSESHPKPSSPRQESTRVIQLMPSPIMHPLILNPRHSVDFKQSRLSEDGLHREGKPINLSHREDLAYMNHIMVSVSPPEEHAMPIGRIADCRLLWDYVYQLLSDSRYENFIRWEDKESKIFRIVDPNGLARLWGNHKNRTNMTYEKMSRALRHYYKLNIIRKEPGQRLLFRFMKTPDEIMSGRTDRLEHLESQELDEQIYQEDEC
CRX, sequence (O43186 whole entry): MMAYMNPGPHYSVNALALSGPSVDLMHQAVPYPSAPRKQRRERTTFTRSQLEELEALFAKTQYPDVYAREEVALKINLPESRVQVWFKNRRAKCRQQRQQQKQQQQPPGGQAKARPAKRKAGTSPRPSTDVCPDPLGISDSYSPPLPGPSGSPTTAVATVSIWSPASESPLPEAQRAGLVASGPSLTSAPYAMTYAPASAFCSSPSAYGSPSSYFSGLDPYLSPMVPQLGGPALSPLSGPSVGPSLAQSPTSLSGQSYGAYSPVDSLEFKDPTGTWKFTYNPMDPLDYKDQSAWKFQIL
HSF1, sequence (Q00613 whole entry): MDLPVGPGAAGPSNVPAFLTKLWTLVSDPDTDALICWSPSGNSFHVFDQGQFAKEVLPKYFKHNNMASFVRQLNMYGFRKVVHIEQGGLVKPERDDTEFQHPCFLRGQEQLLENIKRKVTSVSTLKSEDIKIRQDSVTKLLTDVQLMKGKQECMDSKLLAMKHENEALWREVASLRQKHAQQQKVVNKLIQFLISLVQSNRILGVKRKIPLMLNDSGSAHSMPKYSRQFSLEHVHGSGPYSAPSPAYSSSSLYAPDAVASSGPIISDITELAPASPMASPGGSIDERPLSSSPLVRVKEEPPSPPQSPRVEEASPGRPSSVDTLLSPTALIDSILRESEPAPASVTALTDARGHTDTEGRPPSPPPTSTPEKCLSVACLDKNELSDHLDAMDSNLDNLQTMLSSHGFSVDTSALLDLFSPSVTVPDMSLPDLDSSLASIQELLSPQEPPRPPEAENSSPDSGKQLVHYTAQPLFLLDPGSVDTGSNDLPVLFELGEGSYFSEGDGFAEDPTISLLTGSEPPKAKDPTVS
ELF4, sequence (Q99607 whole entry): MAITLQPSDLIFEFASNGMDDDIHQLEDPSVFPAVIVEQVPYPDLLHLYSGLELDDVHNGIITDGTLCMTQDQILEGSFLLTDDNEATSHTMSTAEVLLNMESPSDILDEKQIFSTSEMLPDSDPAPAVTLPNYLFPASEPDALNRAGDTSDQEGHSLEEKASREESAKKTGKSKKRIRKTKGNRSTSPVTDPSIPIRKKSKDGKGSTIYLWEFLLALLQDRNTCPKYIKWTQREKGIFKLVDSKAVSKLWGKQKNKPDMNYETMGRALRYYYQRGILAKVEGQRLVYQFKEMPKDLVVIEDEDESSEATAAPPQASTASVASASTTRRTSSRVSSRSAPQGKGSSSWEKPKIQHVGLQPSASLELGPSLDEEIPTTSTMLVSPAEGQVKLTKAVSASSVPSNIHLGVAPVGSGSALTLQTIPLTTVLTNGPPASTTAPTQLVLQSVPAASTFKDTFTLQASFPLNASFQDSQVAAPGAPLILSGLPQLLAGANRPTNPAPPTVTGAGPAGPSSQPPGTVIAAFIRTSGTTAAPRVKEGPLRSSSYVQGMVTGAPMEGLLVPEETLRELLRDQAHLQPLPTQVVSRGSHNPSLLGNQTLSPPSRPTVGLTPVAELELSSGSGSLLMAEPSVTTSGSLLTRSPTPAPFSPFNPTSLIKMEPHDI

Take ATAAAA: the binding signal is 1.15 fold enrichment (6-mer frequency, TF over GST control) in assay [1]; 1.12 fold enrichment (6-mer frequency, TF over GST control) in assay [2]; 1.31 fold enrichment (6-mer frequency, TF over GST control) in [3]; 1.02 fold enrichment (6-mer frequency, TF over GST control) in assay [4]; 1.2 fold enrichment (6-mer frequency, TF over GST control) in assay [5]; 1.17 fold enrichment (6-mer frequency, TF over GST control) in assay [6]. Besides, the binding signal was 1.2 fold enrichment (6-mer frequency, TF over GST control) in [7]; 1.2 fold enrichment (6-mer frequency, TF over GST control) in [8]; 1.43 fold enrichment (6-mer frequency, TF over GST control) in assay [9]; 1.16 fold enrichment (6-mer frequency, TF over GST control) in assay [10]; 1.13 fold enrichment (6-mer frequency, TF over GST control) in assay [11]; 1.15 fold enrichment (6-mer frequency, TF over GST control) in assay [12]. Also, the binding signal in assay [13] is 1.17 fold enrichment (6-mer frequency, TF over GST control); in [14] it was 1.12 fold enrichment (6-mer frequency, TF over GST control); in [15], 1.1 fold enrichment (6-mer frequency, TF over GST control); in assay [16], 1.11 fold enrichment (6-mer frequency, TF over GST control); in assay [17] it was 1.15 fold enrichment (6-mer frequency, TF over GST control); in assay [18] it was 1.16 fold enrichment (6-mer frequency, TF over GST control).
